{
  "source": "ChEMBL document CHEMBL4513216",
  "about": "“Probing the Open Global Health Chemical Diversity Library for Multistage-Active Starting Points for Next-Generation Antimalarials” (ACS Infect Dis, 2020)",
  "note": "About 8,600 (12%) of roughly 69,000 compounds showed an effect of 50% or more. The list comes from a sample in which strong results are over-represented; it also holds similar structures and randomly drawn compounds.",
  "data": [
    {"system": "Plasmodium berghei", "test": "Screen against P. berghei liver stage (PbLuc), transformed with Luciferase, at 10uM", "type": "functional, HepG2", "settings": "tested at 10 uM", "units": {"INHIBITION": "%"}, "values": [
      {"molecule": "CCN(C)CC(C)Cn1cnc(-c2ccccc2)c1C", "note": "(centres undefined)", "INHIBITION": -107},
      {"molecule": "N#Cc1ccc(OC2CCN(C(=O)Cc3cccs3)CC2)nc1", "INHIBITION": 65.7},
      {"molecule": "Cc1nn(C)c(C)c1C1CCCN1C(=O)c1ccnc(N(C)C)c1", "note": "(centres undefined)", "INHIBITION": -4.16},
      {"molecule": "CC(C)CCc1nc(CNCC2CCCN2c2cccnn2)cs1", "note": "(centres undefined)", "INHIBITION": 61.3},
      {"molecule": "COc1cccc(-c2noc(C3CCN(CC4CCCCC4)C3)n2)c1", "note": "(centres undefined)", "INHIBITION": 67.9},
      {"molecule": "Cc1nc(CN2CCCC(N(C)Cc3nccn3C)C2)no1", "note": "(centres undefined)", "INHIBITION": 13.3},
      {"molecule": "Cc1cc(C(=O)N2CCCC(C)C2)ccc1NCC(=O)N1CCOCC1", "note": "(centres undefined)", "INHIBITION": -47.6},
      {"molecule": "CC(C)c1cc(NC(=O)Cn2ccc(=O)c3ccccc32)[nH]n1", "INHIBITION": 6.72},
      {"molecule": "Cc1nc(CN2CCC(N(C)Cc3nnc(C4CC4)n3C)C2)oc1C", "note": "(centres undefined)", "INHIBITION": 16.8},
      {"molecule": "Cc1cnn(CCC(=O)NC2CCc3nc(C)cn3C2)c1", "note": "(centres undefined)", "INHIBITION": 5.9},
      {"molecule": "O=C(Cn1cccn1)N1CCC(c2nnc(-c3ccsc3)o2)CC1", "INHIBITION": 23.55},
      {"molecule": "Cc1c(C)n(-c2ccccn2)c2nc3c(c(N)c12)CCCC3", "INHIBITION": 67.1},
      {"molecule": "O=C1CC[C@H]2[C@H](CCN2c2ncccn2)N1c1ccccc1", "INHIBITION": 55.4},
      {"molecule": "Cn1ccnc1CN1CCC2(COCCN(Cc3ccsc3)C2)C1", "note": "(centres undefined)", "INHIBITION": 25.1},
      {"molecule": "CCCOc1cc(CNC(=O)Nc2ccc(C)cc2)ccn1", "INHIBITION": -14.5},
      {"molecule": "Cc1cnn(CC2CCCN2Cc2noc(C)n2)c1", "note": "(centres undefined)", "INHIBITION": 9.14},
      {"molecule": "COc1ccccc1OCCNc1snc(Cl)c1C#N", "INHIBITION": 68.1},
      {"molecule": "CCN1CC2(CCOCC2)c2cc(NS(=O)(=O)CC)ccc21", "INHIBITION": 38.5},
      {"molecule": "CCc1nccn1-c1cncc(C2CCCN2Cc2ccccc2)n1", "note": "(centres undefined)", "INHIBITION": 45.6},
      {"molecule": "Cc1nc2cc(C3CCN(Cc4ccccc4F)C3)nn2c(O)c1C", "note": "(centres undefined)", "INHIBITION": 61.7},
      {"molecule": "CN(C)c1ncc(-c2cncn2CCc2ccc3c(c2)OCCO3)cn1", "INHIBITION": -12.3},
      {"molecule": "COC1CC2(CCN(Cc3nccn3C)CC2)C1", "INHIBITION": -43.1},
      {"molecule": "COCCN1C(=O)[C@]2(CC[C@@H]3CN(C(=O)NC4CCCC4)C[C@@H]32)N=C1C", "INHIBITION": 20.2},
      {"molecule": "O=C1CC2(CCN(S(=O)(=O)c3cccs3)C2)CN1c1cccc(F)c1", "note": "(centres undefined)", "INHIBITION": -20.8},
      {"molecule": "CN(C)CCOCC1CN(Cc2ccccn2)Cc2nnn(C)c21", "note": "(centres undefined)", "INHIBITION": -2.35},
      {"molecule": "CCn1cnnc1CNC(=O)N1CCC(CN2CCOCC2)CC1", "INHIBITION": -11.4},
      {"molecule": "Cc1nc(CNC(=O)c2cc(Cn3ccnc3C(C)C)[nH]n2)sc1C", "INHIBITION": 37.9},
      {"molecule": "CC(=O)N1CCCn2nc(CNS(=O)(=O)N3CCC(C)CC3)cc2C1", "INHIBITION": 15.7},
      {"molecule": "COc1ncccc1NC(=O)N(CC(C)C)C1CC1", "INHIBITION": -2.19},
      {"molecule": "Cc1nc(CN2CCC3(C2)CN(Cc2ccco2)C3)cs1", "INHIBITION": 56.6},
      {"molecule": "Cc1nc(C)c(C(=O)N2Cc3ccccc3OCC2Cn2ccnc2)s1", "note": "(centres undefined)", "INHIBITION": 51.7},
      {"molecule": "O=C(NCCc1ccccc1)C1CCN(C(=O)Cn2cncn2)C1", "note": "(centres undefined)", "INHIBITION": 3.48},
      {"molecule": "O=C(NC1CC1)c1cc(NC(=O)N2CCSCC2)ccc1Cl", "INHIBITION": 57.6},
      {"molecule": "CCO[C@@H]1CC[C@H]2[C@H]1OCCN2CCOCc1ccccc1", "INHIBITION": 41.2},
      {"molecule": "Cc1cccc(C(=O)N2C[C@@H]3COC[C@@H](CC(=O)N4CCCC4)[C@@H]3C2)n1", "INHIBITION": -69.3},
      {"molecule": "CCn1cc(NS(=O)(=O)c2ccc(F)cc2)c(C(=O)NCC(C)C)n1", "INHIBITION": 22},
      {"molecule": "Cc1ccc(S(=O)(=O)N2CCC(S(=O)(=O)c3nncn3C)CC2)cc1C", "INHIBITION": -0.554},
      {"molecule": "O=C(NC1CCC1)c1c2c(N3CCCC3)ncnc2n2ccccc12", "INHIBITION": 46.2},
      {"molecule": "O=C(Cc1ccsc1)N1CCC[C@@H]1Cn1c(=O)oc2ccccc21", "INHIBITION": 8.2},
      {"molecule": "CC(C)N1CC2(CCCN(c3ccnc4ccccc34)C2)CCC1=O", "note": "(centres undefined)", "INHIBITION": 65.1},
      {"molecule": "COc1ccc(CN(C)Cn2cc(C)n(-c3cc(C)on3)c2=O)cc1", "INHIBITION": 19.3},
      {"molecule": "CNS(=O)(=O)CC(=O)N(Cc1c(F)cccc1Cl)C1CC1", "INHIBITION": 17.1},
      {"molecule": "CCC(CCN)n1ccc(C(F)(F)F)n1", "note": "(centres undefined)", "INHIBITION": 35.2},
      {"molecule": "Cc1cc(C)n(C2CCN(S(=O)(=O)N3CCC(C)CC3)CC2)n1", "INHIBITION": 19.3},
      {"molecule": "COCCOc1cccc(C(=O)N2CCCC(n3ccnc3C)C2)c1", "note": "(centres undefined)", "INHIBITION": 44.3},
      {"molecule": "COC(=O)c1ccc(OC)c(Cn2cc(Br)cn2)c1", "INHIBITION": 20.6},
      {"molecule": "CCC(CC)C(=O)N1CCCc2c(cnn2C)C1", "INHIBITION": 31.9},
      {"molecule": "c1cnn(CC2CCCN2Cc2cn3ccsc3n2)c1", "note": "(centres undefined)", "INHIBITION": 28},
      {"molecule": "Cc1nn(COc2cccc(F)c2)c(C)c1NC(=O)C1CC1", "INHIBITION": 46.6},
      {"molecule": "Cc1cnc2c(C(=O)N(C)Cc3cc(C4CC4)[nH]n3)cnn2c1", "INHIBITION": 21.8},
      {"molecule": "O=C(Cc1ccn[nH]1)Nc1cncc(Br)c1O", "INHIBITION": 22.6},
      {"molecule": "CCc1nccn1C1CCCN(C(=O)c2csc(NC(C)=O)n2)C1", "note": "(centres undefined)", "INHIBITION": 20.1},
      {"molecule": "COC(C)(CNS(=O)(=O)c1cccnc1)c1ccccc1F", "note": "(centres undefined)", "INHIBITION": 12.1},
      {"molecule": "CN1CCCC(C(=O)N2CCC(Oc3ncccn3)CC2)C1", "note": "(centres undefined)", "INHIBITION": 30.5}
    ]}
  ]
}
